Source: the supplement of paper PMC7411640
Structures can show the parent of a compound that is named as a salt.

System: MDA-MB-468
Assay: phospho-S6 immunofluorescence (DAPI-normalised), per-plate z-score; higher = higher phospho-S6 signal (less pathway suppression)
Conditions: co-treatment: lapatinib 1 uM; 24 h
Method: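 GPCR-targeted compound library (MedChemExpress HY-L006) tested on MDA-MB-468 PTEN-null TNBC cells in 384-well plates at 0.1, 1 or 10 uM, combined with vehicle, GDC0941 450 nM or lapatinib 1 uM, for 24 h. Phospho-S6 (S240/244) immunofluorescence normalised to DAPI and expressed as a per-plate z-score; values are the mean of biological triplicates.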

Row | SMILES | phospho-S6 immunofluorescence (z-score)
1 | CC(C)c1noc(N2CCC(COc3ccc(-c4ccc(S(C)(=O)=O)cc4)nc3)CC2)n1 (compound 10 µM) | -4.91
2 | CCCc1nc(C(C)(C)O)c(C(=O)O)n1Cc1ccc(-c2ccccc2-c2nnn[nH]2)cc1 [Olmesartan] (compound 10 µM) | 0.28
3 | c1ccc2c(CC3=NCCN3)cccc2c1 [Naphazoline (hydrochloride)] (compound 10 µM) | 0.03
4 | COc1cc2nc(N3CCN(C(=O)C4COc5ccccc5O4)CC3)nc(N)c2cc1OC (stereo unspecified) [Doxazosin (mesylate)] (compound 10 µM) | -7.7
5 | C[C@H](NC(=O)c1cc(Cl)ccc1Oc1ccc(F)cc1)c1ccc(C(=O)O)cc1 (compound 10 µM) | 0.18
6 | CCOC(=O)N[C@@H]1CC[C@@H]2[C@@H](C1)C[C@H]1C(=O)O[C@H](C)[C@H]1[C@H]2/C=C/c1ccc(-c2cccc(F)c2)cn1 [Vorapaxar] (compound 10 µM) | -11.6
7 | CN1CCC(=C2c3ccccc3CCc3sccc32)CC1 [Pizotifen] (compound 10 µM) | -1.87
8 | CC(C)NCC(O)COc1ccc(CCOCC2CC2)cc1 (stereo unspecified) [Betaxolol] (compound 10 µM) | 0.69
9 | CN1CCC(=C2c3ccccc3C=Cc3ccccc32)CC1 [Cyproheptadine (hydrochloride sesquihydrate)] (compound 10 µM) | -0.96
10 | Nc1nc2c(cnn2CCc2ccccc2)c2nc(-c3ccco3)nn12 (compound 10 µM) | 1.51
11 | Cc1ccc(OCC(O)C(C)NC(C)C)c2c1CCC2 (stereo unspecified) [ICI 118,551 (hydrochloride)] (compound 10 µM) | -1.56
